# In the library only some 18% were active in any assay of this set; here they are far more common.
# IL1B secr inh – inhibitors of inflammasome signaling (IL-1 beta secretion); activity change, % at 57.5 µM; AID 743279; 360,000 compounds, 4.7% hits; THP-1 LPS/ATP IL-1B secretion, AlphaLISA, 16 h; stronger effect = lower value; in the data active means activity change below about -50%; inconclusive means mostly about -30% to -49%
#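 Secreted IL-1B measured by AlphaLISA bead assay after 16 h compound exposure of THP-1 cells; compounds (final up to 57.5 uM) added 1 h before LPS (250 ng/mL) and ATP (1.25 mM) stimulation; lower signal means less secretion.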
# CtBP-E1A inh – blocks the CtBP interaction with E1A. AlphaScreen GST-E1A/His-CtBP binding, 1536-well; stronger effect = lower value. activity change, % (test concentration not listed). 340,000 compounds, 0.49% hits. AID 651724; in the data active means activity change below about -65%; inconclusive means mostly about -30% to -63%
#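 Homogeneous bead-based format: GST-tagged E1A captured on glutathione donor beads, His-tagged CtBP on nickel acceptor beads; compounds precede bead addition by 2 h at 37 °C.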
# TDP1 cell CPT – DT40-hTDP1 cell growth loss with CPT; chicken DT40 Tdp1-/-;hTDP1 cells + 20 nM CPT, ATP luminescence, 48 h; Potency, µM (titrated, usually from 46.2 µM), for inactives: top-dose activity change, negative = growth inhibition, most hits filed as inhibitors; 420,000 compounds, 12% hits; further: potency means the concentration at half of the fitted maximal effect; nearly all actives have a fitted effect of over 55% in size
#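 Chicken DT40 Tdp1-/- cells stably complemented with human TDP1 were seeded at 400 cells/well in medium containing 20 nM camptothecin, exposed to pin-transferred compounds, and grown at 37 °C for at least 48 hr. Viability was read as ATP luminescence.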
# DT40 TDP1 no CPT – qHTS for Inhibitors of human tyrosyl-DNA phosphodiesterase 1 (TDP1): qHTS in cells in absence of CPT. 420,000 compounds, 15% hits. Potency, µM (doses to about 46.2 µM), for the others: at the top dose activity change, negative = growth inhibition, hits mostly inhibitors. DT40 Tdp1-/- hTDP1 cells, no CPT, ATP luminescence, 48 h; further: potency means the concentration at half of the fitted maximal effect; nearly all actives have a fitted effect of over 55% in size
#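 Readout: luminescence from CellTiter-Glo after 30 min in the dark at RT. Cells: DT40 Tdp1-/- with stable hTDP1, 400/well. Exposure: compounds alone, ≥48 hr, 37 °C.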
# TDP1 inh – TDP1 (human) enzyme inhibition. AID 485290. 350,000 compounds, 0.28% hits. Q9NUW8. recombinant TDP1, AlphaScreen DNA substrate cleavage. Potency, µM (top dose mostly 130 µM), inactives show at the top dose activity change, negative = inhibition, hits mostly inhibitors; further: potency means the concentration at half of the fitted maximal effect; nearly all actives have a fitted effect of over 40% in size
# Target sequence (Q9NUW8 whole entry, looked up): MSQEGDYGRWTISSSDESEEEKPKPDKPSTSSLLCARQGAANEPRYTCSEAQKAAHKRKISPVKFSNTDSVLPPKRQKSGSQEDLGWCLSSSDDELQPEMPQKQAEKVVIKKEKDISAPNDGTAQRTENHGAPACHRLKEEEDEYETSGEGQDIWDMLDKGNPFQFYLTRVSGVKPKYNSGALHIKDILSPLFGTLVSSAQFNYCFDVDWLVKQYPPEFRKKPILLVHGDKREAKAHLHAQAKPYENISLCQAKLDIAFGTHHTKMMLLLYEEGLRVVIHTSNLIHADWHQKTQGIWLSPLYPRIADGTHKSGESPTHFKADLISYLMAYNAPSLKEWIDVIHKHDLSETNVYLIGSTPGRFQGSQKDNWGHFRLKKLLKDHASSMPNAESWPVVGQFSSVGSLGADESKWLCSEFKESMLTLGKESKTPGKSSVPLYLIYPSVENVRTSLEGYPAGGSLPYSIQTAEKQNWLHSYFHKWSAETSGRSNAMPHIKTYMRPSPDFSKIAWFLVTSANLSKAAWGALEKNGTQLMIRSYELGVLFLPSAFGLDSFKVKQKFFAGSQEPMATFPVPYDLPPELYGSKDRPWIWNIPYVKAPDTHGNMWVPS
#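 Tdp1 1 nM final; 15 min RT w/ cpd; substrate 15 nM, 5 min; beads 10 ug/ml, 10 min; AlphaScreen read. Neg ctrl: no enzyme.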
# Six1-Eya2 inh – blocks human Six1 binding to Eya2; activity change, % (test concentration not listed); Q15475+O00167; AlphaScreen GST-Six1/His-Eya2 binding, biochemical; stronger effect = lower value; 360,000 compounds, 0.56% hits; in the data active means activity change below about -65%; inconclusive means mostly about -30% to -63%
#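 Six1/Eya2 binding was read as AlphaScreen signal after compounds were pinned into GST-Six1 plus His-tagged Eya2 (5X stock 250/500 nM) in pH 8.0 Tris/NaCl/TCEP buffer, beads added, then incubated 1 h, 37 C, dark.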
# Numbers without * were called inactive; ? = inconclusive; / = no result given; [ ] = dose if it differs, or a comment. Unless noted, the call rests on the fitted dose curve; in most records, active means well fitted curve in the direction sought with a large enough effect; inconclusive means small, poorly fitted or top-dose-only effect, or another doubt; inactive means no such curve, though single readings can be large; an effect the other way counts as inactive or inconclusive. On the % scale 0 is the no-effect control and ±100 the full control effect.
SMILES,IL1B secr inh,CtBP-E1A inh,TDP1 cell CPT,DT40 TDP1 no CPT,TDP1 inh,Six1-Eya2 inh
CN1C(=O)c2ccccc2Sc2ccc(NC(=O)N3CCOCC3)cc21,12.8,2.0,1.3%,?,4.9%,-12.1
COc1cc2[nH]c(=O)n(CCC(=O)N3CCN(c4ccc(Cl)cc4)CC3)c(=O)c2cc1OC,/,/,-21.4%,-24.8%,5.9%,/
Cc1cc(NCc2ccccn2)n2ncc(-c3ccccc3)c2n1,-7.5,0.1,0.164µM*,0.146µM*,5.1%,9.0
Cc1ccc(Oc2cc(NC(=O)CCCn3nc([N+](=O)[O-])c(Cl)c3C)cc([N+](=O)[O-])c2)cc1,37.9,5.5,20.6µM*,23.1µM*,2.6%,3.7
Cc1[nH]nc(Nc2ccc(Br)cc2)c1[N+](=O)[O-],-9.7,-4.7,20.6µM*,18.4µM*,/,-8.1
Cc1ccc(C)c(OCC(O)CN2CCC(C)CC2)c1C (stereo not drawn),24.4,10.7,?,20.6µM*,-2.0%,2.6
CCOC(=O)c1cccc(NC(=O)CSc2ncc3c(n2)-c2ccc(Cl)cc2N(Cc2ccccc2)S3(=O)=O)c1,/,/,?,1.46µM*,0.0%,/
Cc1nc(-c2ccc(C(=O)Nc3cccc(Br)c3)cc2)cs1,-25.0,/,?,20.6µM*,1.2%,-8.4
Cc1cc(C)n(Cc2ccc(C(=O)Nc3ccc(Br)cc3C)o2)n1,-59.8*,-24.6,-22.2%,?,2.6%,12.5
O=S(=O)(Nc1ccc(Br)cc1F)c1ccc2nc(-c3ccccc3)[nH]c2c1,/,/,-21.4%,?,-5.0%,/
CNc1cncc(-c2cc(OC)ccc2OC)n1,-14.9,-21.1,-6.4%,-11.5%,/,-17.9
Cc1cc(NC(=O)COC(=O)c2oc3c(ccc4ccccc43)c2C)no1,13.2,7.5,?,16.4µM*,-2.7%,6.4
CCOC(=O)CN1CC23C=CC(O2)C(C(=O)NCc2ccccc2OC)C3C1=O (stereo not drawn),-19.4,10.6,-6.8%,-12.8%,5.4%,26.6
CN(C)c1ccc(/C=C/C(=O)c2cccc(Br)c2)cc1,?,10.0,14.6µM*,20.6µM*,/,22.9
CCOc1ccc(C(=O)Nc2ccc(-c3nc4ccccc4[nH]3)cc2)cc1[N+](=O)[O-],2.4,-7.9,20.6µM*,18.4µM*,/,-12.7
O=S(Cc1ccc(Br)cc1)Cc1nnc(SCc2ccc(Br)cc2)n1-c1ccccc1 (stereo not drawn),-58.2*,4.4,11.6µM*,10.3µM*,7.9%,-9.8
COc1ccc(Br)cc1C1Sc2ccccc2NC2=C1C(=O)c1ccccc12 (stereo not drawn),/,/,?,13µM*,2.3%,/
CNCc1ccccc1Sc1ccc(O)c(O)c1,-124.9*,-1.7,2.59µM*,4.11µM*,/,-1.7
Cc1nn(Cc2ccccc2)c(C)c1/C=N/NC(=O)CNc1cccc(C(F)(F)F)c1,-23.4,/,-73.3%,?,5.4%,3.6
CCC(C)NC(=O)c1ccc(CNS(=O)(=O)c2ccc3c(c2)C(C)(C)C(=O)N3C)cc1 (stereo not drawn),-10.7,6.7,-8.0%,-10.8%,-2.6%,-2.0
O=C1NC[C@H](CCCCN2C[C@H](Cc3ccccc3)N(CCc3ccc(O)cc3)C(=O)C2=O)N(CCC2CCCCC2)C1=O,-57.5*,-6.4,?,?,/,-10.9
Cc1ccc(/C=N/NC(=O)c2nnn(-c3nonc3N)c2CNc2ccccc2)cc1,15.3,1.2,?,?,0.9%,-1.1
O=C(NCC(c1ccco1)N1CCN(c2ccccc2F)CC1)C(=O)NC1CCCC1 (stereo not drawn),6.3,4.4,?,9.2µM*,/,1.5
Cc1ccc(C2=Nc3ccccc3N=C(c3ccc([N+](=O)[O-])cc3)C2)c(O)c1,10.8,-18.1,-18.0%,?,2.7%,-12.1
CCN(CC(=O)NC(=O)Nc1ccccc1F)Cc1ccccc1,-7.1,6.7,5.4%,9.2%,/,18.0
SMILES,IL1B secr inh,CtBP-E1A inh,TDP1 cell CPT,DT40 TDP1 no CPT,TDP1 inh,Six1-Eya2 inh
O=C1CCC/C=C\C[C@@H](CC(=O)N(CCO)Cc2ccccc2)C(=O)N[C@H](c2ccccc2)CO1,-6.2,2.3,-1.6%,-27.9%,0.2%,0.4
Cc1cc(C)n(-c2nc3ccccc3nc2Nc2cccc(C(=O)NCCc3ccccc3)c2)n1,/,/,-21.7%,?,-2.5%,/
Cc1ccc2c(=O)cc(C(F)F)oc2c1,-11.7,-4.3,-0.3%,3.8%,3.8%,-7.3
N/C(=N\OC(=O)COc1ccc2ccccc2c1)c1ccccn1,-57.6*,4.8,-0.5%,-10.2%,7.3%,2.1
COc1cc2[nH]c(=O)n(CCC(=O)N3CCN(Cc4ccccc4)CC3)c(=O)c2cc1OC,14.9,1.4,-5.7%,?,3.8%,2.4
Cc1cc(C)n2c(Nc3ccc4c(c3)OCCO4)c(C3CC3)nc2n1,69.9,1.0,?,18.4µM*,/,-3.4
CC(=O)c1sc(N)c(C(=O)OC(C)C)c1C,-5.0,12.0,-4.1%,1.1%,-4.0%,4.5
CC(C)c1ccc(NC(=O)C2C3C=CC(CC3)C2C(=O)O)cc1 (stereo not drawn),-11.4,2.7,-1.6%,?,/,0.6
Cc1c(C(=O)NCCSCc2c(F)cccc2Cl)cnn1-c1ccc(F)cc1,-21.1,-9.4,?,25.9µM*,5.5%,-2.1

# Assay outcomes: PubChem BioAssay, National Center for Advancing Translational Sciences (NCATS)
